PubChem BioAssay AID504452 (The Scripps Research Institute Molecular Screening Center, 2011)
The source made the active and inactive calls. No stated cut-off is given here; in the data, active means activation above about 85%; inactive means the rest.

Molecular target: Peroxisome proliferator-activated receptor gamma (Homo sapiens) (UniProt P37231)
Assay: PPARg partial agonist activation, primary screen, cell-based, luciferase reporter, luminescence (AID 504452);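 further: Cos-1 cells carrying PPARgamma and a response element luciferase reporter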
Conditions: at 5 µM, stronger effect = higher value; activation (% of full agonist control): measured here: relative to full agonist control

Chain of Peroxisome proliferator-activated receptor gamma (Homo sapiens) (P37231 whole entry, looked up): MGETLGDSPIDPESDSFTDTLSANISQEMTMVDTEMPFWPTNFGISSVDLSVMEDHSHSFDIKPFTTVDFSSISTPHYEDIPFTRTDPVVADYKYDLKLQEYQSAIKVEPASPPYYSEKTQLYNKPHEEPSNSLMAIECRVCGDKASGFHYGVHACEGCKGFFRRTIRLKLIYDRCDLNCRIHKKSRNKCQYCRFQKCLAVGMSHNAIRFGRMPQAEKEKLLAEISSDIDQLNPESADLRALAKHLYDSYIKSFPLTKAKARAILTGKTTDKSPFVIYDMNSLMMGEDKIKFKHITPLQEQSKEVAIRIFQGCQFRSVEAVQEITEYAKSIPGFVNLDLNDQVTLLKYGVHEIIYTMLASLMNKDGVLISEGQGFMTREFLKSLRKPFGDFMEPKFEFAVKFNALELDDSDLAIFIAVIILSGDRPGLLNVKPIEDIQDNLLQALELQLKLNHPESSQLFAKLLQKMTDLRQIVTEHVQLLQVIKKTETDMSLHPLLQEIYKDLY

Compound	activation (% of full agonist control) [%]	activation (% of partial agonist control)
O=C1C(=O)N(Cc2cccnc2)C(c2cccc(F)c2)/C1=C(/O)c1ccc2c(c1)OCO2 (centres undefined)	35.2	77.9% (inactive)
O=C(COc1coc(CN2CCc3ccccc3C2)cc1=O)Nc1ccc(F)cc1F	44.3	98.2% (active)
Cc1cc(C)c2nc(N3C(=O)C(O)=C(C(=O)c4ccco4)C3c3ccco3)sc2c1 (centres undefined)	32.9	72.7% (inactive)
O=C(CSc1nnc(Cc2cc(=O)[nH]c(=O)[nH]2)n1-c1ccc(Cl)cc1)N1CCc2ccccc21	46.6	103% (active)
Cc1[nH][nH]c(=O)c1C(c1c(C)[nH][nH]c1=O)c1cn(Cc2cccc3ccccc23)c2ccccc12	37.6	83.3% (inactive)
Cc1ccc2nc(N3C(=O)C(O)=C(C(=O)c4ccc(C)o4)C3c3ccc(O)cc3)sc2c1 (centres undefined)	37	81.9% (inactive)
O=C(c1ccc(F)cc1)c1cn(Cc2ccc(F)cc2)c2cc3c(cc2c1=O)OCCO3	37.8	83.8% (inactive)
O=C(Cc1c(C(=O)O)[nH]c2ccccc12)Nc1ccc2c(c1)OCO2	7.95	17.6% (inactive)
COc1ccc2c(c1)c(=O)c(C(=O)c1ccc(F)cc1)cn2CC(=O)Nc1ccc(F)cc1	48.8	108% (active)
CCOC(=O)/C=c1\s/c(=C\c2ccc3cc(OC)ccc3c2)c(=O)n1CC(=O)NCC1CCCO1 (centres undefined)	28.6	63.3% (inactive)
O=C(NCC(c1ccco1)N1CCc2ccccc2C1)c1cccc(F)c1 (centres undefined)	33.4	74% (inactive)
Nc1ccccc1SC1CC(=O)N(c2ccc3c(c2)OCO3)C1=O (centres undefined)	34.5	76.4% (inactive)
